Inconclusive results are not listed. Activity calls are given as the source filed them. Calls come from the whole dose curve; as a rule, active = well fitted inhibition curve with a large enough effect; inconclusive = small, poorly fitted or top-dose-only effect; inactive = flat fitted curve, though single readings scatter.
experiment: qHTS for Inhibitors of Plasmodium falciparum (HB3) proliferation (AID 504318); note: nearly all actives have a fitted effect of over 60% in size; conditions: P. falciparum HB3 in erythrocytes, SYBR Green DNA, 72 h; series mostly up to 7.21 µM
Method in brief: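 Erythrocytes infected with P. falciparum line (0.3% parasitemia, 2.5% hematocrit final) incubated with compounds 72 h at 37 °C, 5% CO2; SYBR Green lysis buffer added, fluorescence read next day. Normalized to 0.29 uM artemisinin and DMSO.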

Potency, inactive:
COC(=O)C1=C(C)N(Cc2ccccc2)C(=NCCc2ccccn2)NC1c1cccc(C(F)(F)F)c1 (stereo not given)
CC(=O)C1=C(C)N(Cc2ccco2)C(=O)NC1c1ccccc1 (stereo not given)
CC(=O)C1=CN(CCc2c[nH]c3ccccc23)C(=O)NC1c1ccccc1 (stereo not given)
C=C(C(C)=O)C(O)c1ccc(C(F)(F)F)cc1 (stereo not given)
CC(C)OC(=O)[C@@H]1CC[C@H](C)[C@@H](CCC[C@@H]2CC=C[C@H](CC#N)O2)O1
COCCN1C(=O)CC[C@@]23C1=NC(C(=O)OC)=C(C(=O)OC)[C@@H]2N(CC=C(C)C)c1ccccc13
CON(C)C(=O)c1nnc2c3ccccc3n(S(=O)(=O)c3ccc(C)cc3)c2n1
CCOC(=O)C(C)=NNC(C)=O
COc1ccc2c(c1)[C@@]1(OCCC=C[C@@H]1C)C(=O)N2Cc1ccc(Br)cc1
CC(CCN1CCc2nc(-c3ccccc3)c(-c3ccccc3)cc2C1)=NOC[C@@H](O)COCc1ccco1
O=C(C=NO)NCCCCNC(=O)C=NO
COC[C@@H](OC(C)=O)[C@H]1OCc2ccccc2[C@@H]1C=Cc1ccccc1
CCN1C(=NCCc2cccnc2)N[C@H](CCc2ccccc2)[C@H](C(=O)OC)[C@H]1C
CCCCc1nc2c(c3c1C[C@H](C)OC3)CN(C(=O)Cc1cccs1)CC2
CC(C)[C@@H](OCc1ccccc1)[C@H](C)C=NOC[C@@H](C)[C@H](OCc1ccccc1)C(C)C
CCOC(=O)CN1C(=O)NC(c2ccc(Br)cc2)C(C(=O)OC)=C1C (stereo not given)
COC(=O)CC=C1c2ccc(F)cc2[C@@H](OC)[C@@H]1C
CC(=O)OC[C@H]1O[C@H](CCON=C(C)CCN2CCCCc3nc(C)c(C)cc32)C=C[C@H]1OC(C)=O
COC[C@@H](O)[C@H]1OCc2ccccc2[C@H]1C=Cc1ccccc1
C#CCN1C(=O)[C@@]2(CC(C)=CC[C@@H](C)O2)c2ccccc21
COc1ccc(-c2ccc3c(n2)CCCN3CC(O)CN2CCCc3nc(C)c(C)cc32)cc1 (stereo not given)
C=CCOC(=O)N[C@H](c1ccc2ccccc2c1)[C@H](C)C=CCC(=O)OC
COC(=O)[C@@]1(C=C[C@@H](C)[C@H](OC)c2ccccc2Br)[C@@H]2OCCC[C@@H]21
C=CCN1c2ccccc2[C@]23CCC(=O)N(Cc4ccco4)C2=NC(C(=O)OC)=C(C(=O)OC)[C@H]13
COc1ccc(C(=O)CC(=O)c2c(O)cc(OC)cc2OC)cc1
COC(=O)CCC(=O)OC1(C)C(=O)C=C2C=C(C3CC3)N(Cc3ccco3)C=C2C1=O (stereo not given)
C#CCN1C(=O)CC[C@@]23C1=NC(C(=O)OC)=C(C(=O)OC)[C@@H]2N(CC=C(C)C)c1ccccc13
CCCCCCCC1=Cc2ccc(F)cc2C(C(C(C)=O)C(=O)OC)N1C(=O)OC (stereo not given)
COC1=C[C@H](C(=O)NCc2ccc(OC)cc2)C(C)C(c2ccccc2)CC1=O (stereo not given in full)
CCN1C(=O)NC(CCc2ccccc2)C(C(C)=O)=C1C (stereo not given)
